Calls of active or inactive are those of the source. Rule for the calls: active = hit-call score of the fitted dose curve at least 0.9, where 1 is the maximum; inactive = score below 0.9.

The assay in a line: ATG_DR4_LXR_CIS: Attagene CIS-FACTORIAL HepG2 Assay for human Liver X Receptor (LXR), DR4 submotif (AID 2282929). The following applies: HepG2 Attagene DR4 cis-reporter, mRNA transcription; actives raise or lower the signal. How it is done:
ATG_CIS is a cell-based, multiplexed-readout assay that uses HepG2, a human liver cell line, with measurements taken at 24 hours after chemical dosing in a 24-well plate.ATG_DR4_LXR_CIS is one of 52 assay component(s) measured or calculated from the ATG_CIS assay. It is designed to make measurements of mRNA induction, a form of inducible reporter, as detected with fluorescence intensity signals by Reverse transcription polymerase chain reaction (RT-PCR) and Capillary electrophoresis technology.Data from the assay component ATG_DR4_LXR_CIS was analyzed into 1 assay endpoint. This assay endpoint, ATG_DR4_LXR_CIS, was analyzed with bidirectional fitting relative to DMSO as the negative control and baseline of activity. Using a type of inducible reporter, measures of mRNA for gain or loss-of-signal activity can be used to understand the reporter gene at the transcription factor-level as they relate to the gene NR1H2 and NR1H3. Furthermore, this assay endpoint can be referred to as a primary readout, because this assay has produced multiple assay endpoints where this one serves a reporter gene function. To generalize the intended target to other relatable targets, this assay endpoint is annotated to the nuclear receptor intended target family, where the subfamily is non-steroidal.
Human liver HepG2 cells are transiently transfected with multiple reporter transcription units (MRTUs) in 6-well plates using FuGene 6 reagent (Roche; 3 ml FuGene/1 mg DNA). The MRTU constructs are regulated by a cis-regulating element (promoter). […] A major difference between the CIS and TRANS system is that in CIS activities of endogenous TFs are measured, whereas the TRANS assay evaluates changes in activities of exogenous, chimeric NR-Gal4 proteins. […] At the end of 24 hour incubation, total RNA was isolated using TriZol reagent (Invitrogen). The isolated RNA is then reverse-transcribed using oligo(dT) primer and Mo-MLV reverse transcriptase (Invitrogen) with DNAse I (Ambion) treatment for 30 min. The one-tenth of the produced cDNA was amplified by PCR using Taq DNA polymerase (Invitrogen) and two reporter sequence-specific primers. The PCR products were fluorescently labeled by primer extension with 6-arboxyfluorescein (6-FAM) 5'-labeled reporter sequence-specific primer (2 min at 95 C, 20 s at 68 C and 10 min at 72 C) and these products were digested with 5U of HpaI (New England Biolabs) for 2h at 37 C. The fragments were purified using Qiaquick PCR columns (Qiagen), analyzed on an ABI 3130xL genetic analyzer (Applied Biosystems) with peak positions identified by using a set of X-rhodamine (ROX)-labeled MapMarker1000 molecular weight standards (BioVentures). The raw capillary electrophoresis data was processed using Attagraph software (Attagene).
On to `O=C(Cl)c1cccc(C(=O)Cl)c1`, for which the compound was called inactive. Still for that read-out and setting: to `CCCCOCCOCCSC#N` belongs “inactive”; to `CC1CCC(C(C)(C)O)CC1` (stereo not given), “inactive”.

As for `CC(=O)Nc1ccc(CC(=O)O)cc1`, the outcome was inactive.

In the case of `Cc1ccccc1C=O`, the call was inactive.

As for `Clc1nc(C(Cl)(Cl)Cl)c(Cl)c(Cl)c1Cl`, the AC50 was 18 µM (active).

As to `CN(C)CCOCCN(C)C`, the compound was classed as inactive. `O=C1c2ccccc2C(=O)N1SC1CCCCC1`: the AC50 was 170 µM (active).

For the compound `C=C(C)C(=O)O`, the compound was classed as inactive. As for `CC(=O)O[C@H](CC(=O)[O-])C[N+](C)(C)C`, the result was inactive. Same read-out and setting: with `O=C(Oc1ccccc1)c1ccc(O)cc1` the entry was “inactive”. As to `CCCCCCCCCCCCCCCC(=O)OC[C@H](O)[C@H]1OC(=O)C(O)=C1O`, the half-maximal activity concentration (AC50) was 76.2 µM (active).

Consider `OCc1cccnc1`, for which the result was inactive. Still for that read-out and setting: with `CCCCC(CC)COCCC#N` (stereo not given) the entry was “inactive”.

`Cc1ccc(C(=O)c2cc(O)c(O)c([N+](=O)[O-])c2)cc1`: the compound was classed as inactive. `CC1(C)CCC(C)(C)c2cc(C(=O)Nc3ccc(C(=O)O)cc3)ccc21`: the AC50 was 27.6 µM (active).

With `C=C[C@@H](C)CCC=C(C)C`, the call was inactive. With `O=C(O)c1cccc(C(F)(F)F)c1`, the call was inactive. In the case of `Cc1ccc(O)c(C(C)(C)C)c1`, the half-maximal activity concentration (AC50) was 100 µM (active). On to `CCCCC/C=C/C=C/C=O`, for which the AC50 was 167 µM (active). Consider `CCOC(=O)c1ccccc1OC`, for which the result was inactive. Still for that read-out and setting: to `COc1cc(C)cc(O)c1` belongs “inactive”; to `CCC(=O)OCCC(C)CCC=C(C)C` (stereo not given), “inactive”. The same measure, in the same setting: with `CCc1ccc(C=O)cc1` the entry was “inactive”; with `COc1cc2ncnc(Nc3cccc(Cl)c3)c2cc1OC`, “inactive”. The same measure, in the same setting: with `NCCNCCN` the entry was “inactive”; with `CSc1nnc(C(C)(C)C)c(=O)[nH]1`, “inactive”; with `CC(c1cc2ccccc2s1)N(O)C(N)=O` (stereo not given), “inactive”. On to `Nc1ccc(S(=O)(=O)O)c(N)c1`, for which the call was inactive. Still for that read-out and setting: with `O=C(O)Cc1cccc2ccccc12` the entry was “inactive”; with `Cc1ccc2n[nH]nc2c1`, “inactive”. Consider `O=Cc1ccc(Cl)c([N+](=O)[O-])c1`, for which the AC50 is 48.4 µM (active). The same measure, in the same setting: to `O=C=NC1CCC(CC2CCC(N=C=O)CC2)CC1` (stereo not given) belongs 179 µM (active).

Turning to `CCCCCCCCCCCCCOS(=O)(=O)O`, the result was inactive.

As to `CC1(C)[C@H](C(=O)OCc2cccc(Oc3ccccc3)c2)[C@@H]1C=C(Cl)Cl`, the call was inactive.

For the compound `Cc1c(Cl)c(=O)oc2cc(O)ccc12`, the compound was called inactive. For `CCCCC(CC)COC(=O)/C=C\C(=O)OCC(CC)CCCC` (stereo not given), the AC50 is 54.7 µM (active). The same measure, in the same setting: to `CC(C)C[C@H]1C(=O)N2CCC[C@H]2[C@]2(O)O[C@](NC(=O)[C@@H]3C=C4c5cccc6[nH]c(Br)c(c56)C[C@H]4N(C)C3)(C(C)C)C(=O)N12` belongs 7.76 µM (active). Turning to `CCCCC[Si](OCC)(OCC)OCC`, the compound was called inactive. `Cc1ccc(Nc2ccc(O)c3c2C(=O)c2ccccc2C3=O)cc1`: the compound was called inactive.

For orientation: AC50 means the concentration at which the activity in the assay is half-maximal.

(Values after PubChem BioAssay (EPA / NIEHS).)
